Inconclusive results are not listed. Active and inactive are the calls of the source. Calls come from the whole dose curve; as a rule, active = well fitted cell-killing curve with a large enough effect; inconclusive = small, poorly fitted or top-dose-only effect; inactive = flat fitted curve, though single readings scatter.
Experiment: qHTS of pediatric cancer cell lines to identify multiple opportunities for drug repurposing: Primary screen for Rh18 cells (AID 1347102); note: nearly all actives have a fitted effect of over 65% in size
Conditions: Rh18 rhabdomyosarcoma viability, CellTiter-Glo luminescence, 48 h; series mostly up to 46 µM
From the text: Drug repurposing or repositioning has been offered as a strategy for drug development in oncology programs. This approach has special potential for childhood cancers and other rare or orphan diseases, where the expected return on new drug development has been a disincentive to pharmaceuticals.
In this project we exploit the poly-pharmacology of drugs to discover new indications via phenotypic screening of a panel of 19 well-characterized cell lines derived from solid tumors seen in children and adolescents. The goal is to identify approved drugs with previously unrecognized anticancer properties that has the potential to reveal new mechanisms and biological processes involved in carcinogenesis or drug resistance. We employed a titration-based paradigm (quantitative high-throughput screening or qHTS), where all compounds were tested at multiple concentrations for their effect on cell viability. Concentration-response curves (CRCs) were derived directly from the primary screen, and both potency and efficacy values were used to identify compounds with robust bioactivity profiles. We screened the NIH Chemical Genomics Center (NCGC) Pharmaceutical Collection (NPC) and Mechanism Interrogation Plate (MIPE) small molecule collections of approved and investigational compounds against these cell lines; and measured metabolically active cells after 48 hours of compound treatment as a proxy for cell viability.
Assay Submitter: Nathalia J. Martinez, National Center for Advancing Translational Sciences, National Institutes of Health, Rockville, MD, USA; email: natalia.martinez@nih.gov
[1] Shen, M et al. Quantitative high-throughput phenotypic screening of pediatric cancer cell lines identifies multiple opportunities for drug repurposing. Oncotarget 2017 Dec 19;9(4):4758-4772. PMID 29435139.
The cells were obtained from University of North Carolina (UNC), Pediatric Preclinical Testing Program (PPT), and Coriell Institute (CI).
qHTS cell viability assay:
Cells were assayed in growth media at a density of 500-1,000 cells/well. Five microliters of cells were dispensed into 1,536-well, white, solid-bottom, TC-treated plates (Greiner Bio One) using a multidrop dispenser and incubated at 37 degrees C, 5% CO2, under a humidified atmosphere for 5 hours. Twenty-three nanoliters of compounds and controls (neutral control DMSO or positive control bortezomib at final concentration of 2.3 µM) were subsequently transferred by Kalypsys pintool. For primary screens, the MIPE collection was tested at 11-point dilutions (final concentrations range from 0.78 nM to 46 µM) and the NPC collection at 8-point dilutions (final concentrations range from 0.59 nM to 46 µM). Compounds tested in follow-up screens were assayed at 11-point dilutions. Cells were incubated for 48 hours, followed by addition of 3 µL of CellTiter-Glo (Promega). After a 15 min incubation at room temperature, samples were analyzed for luminescence intensity using a ViewLux High-throughput CCD imager equipped with clear filters.
Potency is the fitted concentration of half-maximal effect.

Structure (SMILES)	Potency
Cc1ccc(-c2ncn(-c3ccc(Nc4nccc(-c5cccc(N6CCOCC6)c5)n4)cc3)n2)cn1	0.0526 µM (active)
C=CC(=O)Nc1cc2c(Nc3ccc(F)c(Cl)c3)ncnc2cc1OCCCN1CCOCC1	8.33 µM (active)
CNC(=O)c1c(F)cccc1Nc1nc(Nc2cc3c(cc2OC)CCN3C(=O)CN(C)C)nc2[nH]ccc12	8.33 µM (active)
CC(NCc1ccc2c(c1)nc(NC(=O)c1ccc(-c3cn[nH]c3)s1)n2CC(C)(C)O)C(C)(C)C (stereo not given)	1.66 µM (active)
Nc1ccc(C(=O)c2cc3c(ccc4ccccc43)[nH]2)cc1	inactive
CC(C)c1cc(C(=O)N2Cc3ccc(CN4CCN(C)CC4)cc3C2)c(O)cc1O	0.526 µM (active)
COC(=O)C1=C(C)NC(C)=C(C(=O)OCCN2CCN(C(c3ccccc3)c3ccccc3)CC2)C1c1cccc([N+](=O)[O-])c1 (stereo not given)	16.8 µM (active)
C[C@]12CC[C@H](O)CC1=CCC1C2CC[C@]2(C)C(n3cnc4ccccc43)=CCC12 (stereo not given in full)	inactive
O=C(O)c1ccc2c(c1)nc(Nc1cccc(Cl)c1)c1ccncc12	14.8 µM (active)
CCCn1c(=O)c2[nH]c(-c3cnn(Cc4cccc(C(F)(F)F)c4)c3)nc2n(CC)c1=O	inactive
O=c1c2ccccc2nc2n1CCc1c-2[nH]c2ccccc12	inactive
Cc1nc(N)ncc1-c1nc(N2CCOCC2)c2sc(C(C)(C)O)cc2n1	1.18 µM (active)
COc1cccc(-c2ccc(NC(=O)C3=C(C(=O)O)CCC3)c(F)c2)c1	inactive
CN(C)Cc1c(C(=O)NCCOc2ccc(C(=O)NO)cc2)oc2ccccc12	0.59 µM (active)
Cc1c(Cn2c(C)nc3c(C(=O)O)cc(N4CCOCC4)cc32)cccc1C(F)(F)F	inactive
COc1cc2nccc(Oc3ccc(NC(=O)C4(C(=O)Nc5ccc(F)cc5)CC4)cc3)c2cc1OC	10.5 µM (active)
C1=CCOCc2cc(ccc2OCCN2CCCC2)Nc2nccc(n2)-c2cccc(c2)OCC1	7.43 µM (active)
COc1cccc(Nc2c(C(N)=O)cnc3c(C)cc(S(=O)(=O)c4cccc(C(=O)N(C)C)c4)cc23)c1	inactive
CC[C@@H]1C(=O)N(C)c2cnc(Nc3ccc(C(=O)NC4CCC(N5CCN(CC6CC6)CC5)CC4)cc3OC)nc2N1C(C)C (stereo not given in full)	6.62 µM (active)
NC(=O)Nc1cc(-c2cccc(F)c2)sc1C(=O)N[C@H]1CCCNC1	13.2 µM (active)

Structure (SMILES)	Potency
CC(C)(C)c1cc(NC(=O)Nc2ccc(-c3cn4c(n3)sc3cc(OCCN5CCOCC5)ccc34)cc2)no1	inactive
NCC(=O)Nc1ccc(-n2nc(C(F)(F)F)cc2-c2ccc3c(ccc4ccccc43)c2)cc1	26.4 µM (active)
CCc1cc2c(cc1N1CCC(N3CCOCC3)CC1)C(C)(C)c1[nH]c3cc(C#N)ccc3c1C2=O	inactive
CCc1c2c(nc3ccc(O)cc13)-c1cc3c(c(=O)n1C2)COC(=O)[C@]3(O)CC	0.105 µM (active)
CNc1nccc(-c2cccnc2Oc2cc(C(=O)Nc3cccc(C(F)(F)F)c3)ccc2C)n1	18.7 µM (active)
CC(C)c1ccc(Cn2ccc3c4c(N)nc(NC5CC5)nc4ccc32)cc1	18.7 µM (active)
CC1(C)CCC(c2ccc(Cl)cc2)=C(CN2CCN(c3ccc(C(=O)NS(=O)(=O)c4ccc(N[C@H](CCN5CCOCC5)CSc5ccccc5)c(S(=O)(=O)C(F)(F)F)c4)cc3)CC2)C1	0.0296 µM (active)
CC1(C)O[C@@H]2C[C@@H]3[C@H]4C[C@@H](F)C5=CC(=O)C=C[C@]5(C)[C@@]4(F)[C@@H](O)C[C@]3(C)[C@]2(C(=O)CO)O1	inactive
CS(=O)(=O)c1ccc(-c2cnc(N)c(C(=O)Nc3ccccc3)n2)cc1	inactive
CC[C@H](CO)Nc1nc(NCc2ccccc2)c2ncn(C(C)C)c2n1	inactive
CC=CC1=C(C(=O)O)N2C(=O)[C@H](NC(=O)[C@H](N)c3ccc(O)cc3)[C@@H]2SC1	inactive
Nc1cccc(-c2cc3c(Oc4cccc(O)c4)ncnc3[nH]2)c1	11.8 µM (active)
Cc1cnc(Nc2ccc(F)cc2Cl)nc1-c1c[nH]c(C(=O)N[C@H](CO)c2cccc(Cl)c2)c1	16.6 µM (active)
c1ccc2c(CCNc3ccc(Nc4ccncc4)cc3)c[nH]c2c1	18.7 µM (active)
CCOC(=O)C1=C(C)NC2=C(C(=O)CC(C)(C)C2)C1c1ccc(-c2ccccc2)cc1 (stereo not given)	16.6 µM (active)
COC(=O)Nc1ccc(-c2nc(N3CCOCC3)c3cnn(C4CCN(Cc5cccnc5)CC4)c3n2)cc1	0.935 µM (active)
C=CC(=O)Nc1cccc(Oc2nc(Nc3ccc(N4CCN(C)CC4)cc3OC)ncc2Cl)c1	20.9 µM (active)
O=C(O)CO.[NH2-].[NH2-].[Pt+2]	inactive
CN(C)c1nc(Cc2ccc(NC(=O)c3ccc4ccccc4c3)cc2)nc(Cl)c1CC(=O)O	inactive
COc1cc2c(Oc3ccc4[nH]c(C)cc4c3F)ncnc2cc1OCCCN1CCCC1	18.7 µM (active)

— PubChem BioAssay (NCATS)
